A short description of this test: acridine orange-DNA binding displacement – biochemical, fluorescence polarization, cherry-picked samples, set 2, artefact control for KSHV LANA DNA-binding inhibitor project, dose response (AID 504727). On the technique in general: In fluorescence polarisation assays a small probe gives low polarisation when free and higher when bound to something large.

Calls of active or inactive are those of the source.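 How the source made its calls: active means fitted half-maximal concentration AC50 at or below ten times the highest valid tested dose, with signal falling as DNA is displaced (actives reach about 34 µM in these data); inconclusive means flat fit at moderate signal loss, or poor fit quality; inactive means the rest, including signal rising instead of falling.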

The text below walks through data of PubChem BioAssay AID504727 (Broad Institute, 2011).

The term AC50 denotes the concentration at which the activity in the assay is half-maximal. As to `CC(C(=O)Nc1ccc(C(=O)O)c(O)c1)N1C(=O)/C(=C\c2ccco2)SC1=S` (stereo not given), the AC50 result is “inactive”.

For `O=C(OCCN1C(=O)c2cccc3c(N4CCOCC4)ccc(c23)C1=O)c1ccc(Cl)cc1Cl`, the AC50 was 5.25 µM (active).

On to `C=CC1=C(C(=O)O)N2C(=O)[C@@H](NC(=O)/C(=N/OCC(=O)O)c3csc(N)n3)[C@H]2SC1`, for which the AC50 entry is “inactive”.

On to `O=c1cc(-c2ccc(O)c(O)c2)oc2cc(O[C@@H]3O[C@H](CO)[C@@H](O)[C@H](O)[C@H]3O)cc(O)c12`, for which the AC50 result was “inactive”.

On to `O=C(NCc1cccnc1)C(=O)C1C(=O)Nc2ccccc21` (stereo not given), for which the AC50 entry is “inactive”.

On to `CCCn1c(SCC(=O)NCc2cccs2)nc2c1c(=O)n(C)c(=O)n2C`, for which the AC50 result was “inactive”.

On to `Cc1nc2ccccc2n2c(O)c(CC(=O)O)cc12`, for which the AC50 was 10.2 µM (active).

Consider `COc1cc2c(cc1OC)-c1cc3ccc4c(c3c[n+]1CC2)OCO4`, for which the AC50 is 32.2 µM (active).

Turning to `COc1cccc2c1C(=O)c1c(O)c3c(c(O)c1C2=O)CC(O)(C(C)=NNC(=O)c1ccc(Cl)c(Cl)c1)CC3OC1CC(N)C(O)C(C)O1` (stereo not given), the AC50 is 2.05 µM (active).

For `CCN(C(=O)COC(=O)CNS(=O)(=O)c1ccc(SC)c([N+](=O)[O-])c1)C1CCCCC1`, the AC50 entry is “inactive”.

On to `O=c1nc(N2CCOCC2)ccn1-c1nc(-c2ccccc2)sc1-c1ccccc1`, for which the AC50 entry was “inactive”.

As for `COc1ccccc1CNC(=O)C(=O)NCC1CCCN1S(=O)(=O)c1cccs1` (stereo not given), the AC50 result was “inactive”.

Turning to `Brc1c(CSc2nncc3ccccc23)nc2ccccn12`, the AC50 entry was “inactive”.

With `CCOC(=O)c1cnc(SC)nc1Sc1ccc(Cl)cc1Cl`, the AC50 entry was “inactive”.

On to `Oc1ccccc1C=Nc1ccccc1-c1nc2ccccc2[nH]1`, for which the AC50 result is “inactive”.
